Measurements as given in the supplement of paper PMC6607015.
Structures can show the parent of a compound that is named as a salt.

Experiments:
Conditions in all cases: compound concentration in added solution (µM; 5 µl added to 20 µl cells): 10; 18 h
[1] = system: A431; assay: LBPA endosome anti-LBPA integrated intensity (sum per cell), Z-score; higher = more LBPA staining
In short: (§1)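 Duplicate 384-well imaging plates were prepared with 5 µl of 10 µM compound solution per well, and 3,500 HeLa MZ or A431 cells in 20 µl were added on top. Following 18 h of incubation and fixation in 4% PFA, cells received 6C4 anti-LBPA antibody, filipin, propidium iodide and CellTracker green. Four images per well at 20× were segmented in MetaXpress to yield per-cell integrated LBPA or filipin intensity, whole-cell or within LBPA endosomes. These intensities are reported as Z-scores normalised in AcuityXpress.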

[2] = system: HeLa MZ; assay: as above
In short: as §1

[3] = system: A431; assay: whole-cell filipin (free cholesterol) integrated intensity, Z-score; higher = more cholesterol staining
In short: as §1

[4] = system: HeLa MZ; assay: as above
In short: as §1

[5] = system: A431; assay: filipin (cholesterol) integrated intensity within LBPA endosomes, Z-score; higher = more cholesterol in LBPA endosomes
In short: as §1

[6] = system: HeLa MZ; assay: as above
In short: as §1

Row | SMILES | LBPA endosome anti-LBPA integrated intensity (z-score) [1] | LBPA endosome anti-LBPA integrated intensity (z-score) [2] | whole-cell filipin (z-score) [3] | whole-cell filipin (z-score) [4] | filipin (z-score) [5] | filipin (z-score) [6]
1 | CC(=C(CCO)SSCC1CCCO1)N(C=O)Cc1cnc(C)nc1N (stereo in doubt) [Fursultiamine Hydrochloride] | -0.412 | -0.276 | -0.00261 | 0.173 | -0.513 | -0.472
2 | Nc1c2c(nc3ccccc13)CCCC2 [Tacrine hydrochloride] | 0.535 | 0.705 | -0.59 | 0.0516 | 0.0216 | 0.583
3 | CC(C)NC[C@H](O)COc1cccc2ccccc12 [(S)-propranolol hydrochloride] | -0.105 | 1.72 | 0.666 | -0.426 | -0.189 | 0.093
4 | Cc1nnc(NS(=O)(=O)c2ccc(N)cc2)s1 [Sulfamethizole] | -0.497 | -0.619 | -0.626 | -0.62 | -0.469 | -0.463
5 | O=C1c2ccccc2C(=O)C1c1ccccc1 [Phenindione] | -0.457 | 0.398 | -0.346 | -0.343 | -0.498 | -0.468
6 | CCC1NC(=O)c2cc(S(N)(=O)=O)c(Cl)cc2N1 (stereo not given) [Quinethazone] | -0.328 | -1.04 | 0.366 | 0.147 | -0.404 | -0.386
7 | O=C1NCN(c2ccccc2)C12CCN(CCCC(c1ccc(F)cc1)c1ccc(F)cc1)CC2 [Fluspirilen] | 2.78 | 1.04 | 1.65 | 1.64 | 4.57 | 4.14
8 | CC(=O)[C@H]1CC[C@H]2[C@@H]3C=CC4=CC(=O)CC[C@@]4(C)[C@@H]3CC[C@]12C [Dydrogesterone] | 1.19 | 1.12 | 0.649 | 0.0624 | 0.655 | -0.0901
9 | COc1ccc(C(=O)c2ccccc2O)c(O)c1 [Dioxybenzone] | -0.417 | 0.711 | -0.27 | 0.232 | -0.379 | -0.234
10 | C[C@H](CS)C(=O)N1CCC[C@H]1C(=O)O [Captopril] | -0.394 | -0.389 | -0.482 | 0.478 | -0.442 | -0.261
11 | CC(Cc1cccc(C(F)(F)F)c1)NCCOC(=O)c1ccccc1 (stereo not given) [Benfluorex hydrochloride] | -0.077 | -0.59 | -0.118 | 0.0685 | -0.352 | -0.573
12 | CN(C)CCCO[C@@H]1[C@H]2OC(C)(C)O[C@H]2O[C@@H]1[C@H](O)CO [Amiprilose hydrochloride] | -0.365 | -0.384 | -0.0258 | -0.369 | -0.415 | -0.492
13 | O=C(O)c1ccccc1OP(=O)(O)O [Fosfosal] | -0.256 | 0.942 | -0.159 | 0.251 | -0.274 | -0.0166
14 | Cc1c(Cl)cccc1Nc1ncccc1C(=O)O [Clonixin Lysinate] | -0.476 | -1.1 | -0.0028 | -0.353 | -0.486 | -0.62
15 | Nc1ccc(O)c(C(=O)O)c1 [Mesalamine] | -0.0986 | 0.304 | 0.385 | 0.263 | -0.341 | -0.247
16 | N[C@@H](Cc1ccc(O)c(O)c1)C(=O)O [Levodopa] | -0.339 | -0.518 | -0.462 | -0.115 | -0.332 | -0.358
17 | OCCN1C[C@H](O)[C@@H](O)[C@H](O)[C@H]1CO [Miglitol] | -0.534 | -0.285 | -0.628 | -0.643 | -0.487 | -0.578
18 | CN(C(=O)C(Cl)Cl)c1ccc(OC(=O)c2ccco2)cc1 [Diloxanide furoate] | -0.565 | -0.529 | -0.629 | -0.7 | -0.498 | -0.517
19 | CC(C)NCC(O)COc1ccc(COCCOC(C)C)cc1 (stereo not given) [Bisoprolol fumarate] | 0.695 | 0.146 | -0.603 | 0.308 | -0.0123 | -0.0431
20 | CC(C)NC[C@@H](O)COc1ccc(CC(N)=O)cc1 [(R)-(+)-Atenolol] | -0.596 | -1.65 | -0.23 | -0.591 | -0.512 | -0.472
21 | CN1CCN(C(c2ccccc2)c2ccc(Cl)cc2)CC1 (stereo not given) [Chlorcyclizine hydrochloride] | 1.56 | 0.74 | 1.78 | -0.254 | 1.24 | 0.687
22 | CC(CCc1ccccc1)NCC(O)c1ccc(O)c(C(N)=O)c1 (stereo not given) [Labetalol hydrochloride] | 0.794 | 1.06 | 1 | -0.0368 | 0.489 | 0.328
23 | CCn1cc(C(=O)O)c(=O)c2cc(F)c(N3CCNC(C)C3)c(F)c21 (stereo not given) [Lomefloxacin hydrochloride] | -0.676 | -1.53 | -1.2 | -0.837 | -0.597 | -0.65
24 | CC(=O)OCC(CCn1cnc2cnc(N)nc21)COC(C)=O [Famciclovir] | -0.437 | -0.227 | -0.465 | -0.311 | -0.431 | -0.386
25 | CN(C)CCCN1c2ccccc2CCc2ccc(Cl)cc21 [Clomipramine hydrochloride] | 3.59 | 1.91 | 1.1 | -0.141 | 2.35 | 1.89

Row | SMILES | LBPA endosome anti-LBPA integrated intensity (z-score) [1] | LBPA endosome anti-LBPA integrated intensity (z-score) [2] | whole-cell filipin (z-score) [3] | whole-cell filipin (z-score) [4] | filipin (z-score) [5] | filipin (z-score) [6]
26 | c1ccc(CNc2ncnc3nc[nH]c23)cc1 [Aminopurine, 6-benzyl] | -0.375 | -0.475 | -0.69 | -0.144 | -0.46 | -0.279
27 | CCOc1cc(CC(=O)N[C@@H](CC(C)C)c2ccccc2N2CCCCC2)ccc1C(=O)O [Repaglinide] | -0.598 | -1.05 | 0.149 | 0.153 | -0.42 | -0.591
28 | Cc1cc(-c2ccccc2)nnc1NCCN1CCOCC1 [Minaprine dihydrochloride] | -0.498 | -0.183 | -0.925 | -0.799 | -0.593 | -0.625
29 | COC(=O)C1=C(C)NC(C)=C(C(=O)OC)C1c1ccccc1[N+](=O)[O-] [Nifedipine] | -0.346 | -0.877 | -0.739 | -0.61 | -0.513 | -0.614
30 | O=C1OCCN1/N=C/c1ccc([N+](=O)[O-])o1 [Furazolidone] | -0.473 | -0.0304 | -0.00282 | 0.522 | -0.483 | -0.65
31 | CC(C(=O)O)c1cccc(Oc2ccccc2)c1 (stereo not given) [Fenoprofen calcium salt dihydrate] | -0.519 | -0.608 | -0.389 | -0.428 | -0.476 | -0.491
32 | C(=C\c1ccccc1)/CN1CCN(C(c2ccccc2)c2ccccc2)CC1 [Cinnarizine] | -0.223 | 0.618 | -0.605 | -0.52 | -0.314 | -0.0159
33 | CCn1cc(C(=O)O)c(=O)c2cc(F)c(N3CCNCC3)nc21 [Enoxacin] | -0.309 | -0.0536 | 0.119 | 0.315 | -0.364 | -0.345
34 | CCOC(=O)C1=C(C)NC(C)=C(C(=O)OCC)C1c1ccccc1/C=C/C(=O)OC(C)(C)C [Lacidipine] | 0.359 | 1.4 | 0.71 | 1.28 | 0.446 | 0.927
35 | CCCCC(=O)O[C@H]1CC[C@H]2[C@@H]3CCc4cc(O)ccc4[C@H]3CC[C@]12C [Estradiol Valerate] | -0.347 | -0.788 | 0.103 | 0.191 | -0.224 | -0.226
36 | Cc1nccn1CC1CCc2c(c3ccccc3n2C)C1=O (stereo not given) [Ondansetron Hydrochloride] | 0.526 | 1.23 | -0.22 | 0.362 | -0.149 | 0.186
37 | O=C(CCCN1CCC(O)(c2ccc(Cl)cc2)CC1)c1ccc(F)cc1 [Haloperidol] | 2.66 | 2.75 | 1.61 | 0.834 | 2.42 | 2.21
38 | NCCCC(O)(P(=O)(O)O)P(=O)(O)O [Alendronate sodium] | -0.662 | -1.69 | -0.705 | -0.128 | -0.56 | -0.588
39 | CN(CCOc1ccc(CC2SC(=O)NC2=O)cc1)c1ccccn1 (stereo not given) [Rosiglitazone Hydrochloride] | -0.367 | 0.286 | 0.193 | 0.897 | -0.277 | -0.0127
40 | CC(c1cc2ccccc2s1)N(O)C(N)=O (stereo not given) [Zileuton] | -0.514 | -0.465 | -0.358 | -0.366 | -0.391 | -0.425
41 | CC(=O)N[C@@H](CS)C(=O)O [Acetylcysteine] | -0.477 | -0.307 | -0.0556 | -0.751 | -0.4 | -0.456
42 | Cc1onc(-c2c(Cl)cccc2Cl)c1C(=O)N[C@@H]1C(=O)N2[C@@H]1SC(C)(C)[C@@H]2C(=O)O [Dicloxacillin sodium salt hydrate] | -0.319 | -0.38 | -0.616 | -0.567 | -0.395 | -0.582
43 | CS(=O)(=O)OCCCCOS(C)(=O)=O [Busulfan] | -0.537 | -0.499 | -0.466 | 0.544 | -0.535 | -0.476
44 | C[C@H]1C[C@H]2[C@@H]3CCC4=CC(=O)C=C[C@]4(C)[C@@]3(F)[C@@H](O)C[C@]2(C)[C@@]1(O)C(=O)CO [Betamethasone] | -0.442 | -0.354 | -0.547 | -0.354 | -0.536 | -0.463
45 | CCCCC(O)c1ccccc1 (stereo not given) [Fenipentol] | -0.545 | -0.11 | -0.922 | -0.426 | -0.553 | -0.613
46 | CC(C)(CO)C(O)C(=O)NCCCO (stereo not given) [Panthenol (D)] | -0.558 | -0.28 | -0.953 | -0.974 | -0.509 | -0.649
47 | Cc1ccc(Cl)c(Nc2ccccc2C(=O)O)c1Cl [Meclofenamic acid sodium salt monohydrate] | -0.528 | -0.676 | -0.856 | -0.416 | -0.531 | -0.606
48 | CN1CCC(=C2c3ccccc3CCc3sccc32)CC1 [Pizotifen malate] | 2.92 | 2.11 | 2.58 | -0.0276 | 2.82 | 1.53
49 | N=C(N)NC(=N)NCCc1ccccc1 [Phenformin hydrochloride] | -0.459 | 0.0471 | -0.366 | 1.16 | -0.42 | -0.335
50 | C[C@]12CC[C@@H]3c4ccc(O)cc4CC[C@H]3[C@@H]1C[C@@H](O)[C@@H]2O [Estriol] | -0.219 | 0.135 | -0.24 | -0.552 | -0.367 | -0.397
